Molecules are shown by their SMILES.

This passage reports morphology score and SARS-CoV-2 infection rate results from the supplement of paper PMC13380429.

One assay deals with Vero E6 infected with SARS-CoV-2. Description: morphology score (similarity to uninfected cells); higher = more like uninfected cells. As to conditions: 24 h.
For `O=C1[C@@H]2[C@H]3CC[C@H](C3)[C@@H]2C(=O)N1CCCCN1CCN(c2ncccn2)CC1` [tandospirone] (10 µM), the morphology score was -0.0978.

The compound `CCN(CC)CCN(Cc1ccc(-c2ccc(C(F)(F)F)cc2)cc1)C(=O)Cn1c(SCc2ccc(F)cc2)nc(=O)c2c1CCC2` [darapladib] (0.833333 µM) came in with a morphology score of -0.0453.

The compound `NC[C@@](O)(c1ccc(Cl)cc1)c1ccc(-c2cn[nH]c2)cc1` (10 µM) showed a morphology score of 0.174.

On to `NS(=O)(=O)c1cc2c(cc1Cl)NCNS2(=O)=O` [hydrochlorothiazide] (10 µM), for which the morphology score amounted to 0.0281.

The compound `Cc1cc(C)c2nc(-c3ccccn3)cc(C(=O)Nc3ccc(S(=O)(=O)Nc4onc(C)c4C)cc3)c2c1` (10 µM) displayed a morphology score of -0.319.

The compound `Nc1ncc2c(n1)CC(c1ccco1)CC2=O` (configuration not stated) (10 µM) displayed a morphology score of 0.0161.

The compound `c1ccc(C(O[C@@H]2CCCN(CCc3ccc4c(c3)OCO4)C2)c2ccccc2)cc1` [zamifenacin] (10 µM) returned a morphology score of 0.152.

Compound `O=C1C[C@@H]2OCC=C3CN4CC[C@]56c7ccccc7N1[C@H]5[C@H]2[C@H]3C[C@H]46` [strychnine] (10 µM) showed a morphology score of 0.314.

For `O=C(Cn1ccnc1[N+](=O)[O-])NCc1ccccc1` [benznidazole] (10 µM), the morphology score is 0.0566.

For `NP(N)(=O)NC(=O)c1ccc(F)cc1` [flurofamide] (10 µM), the morphology score came out at 0.21.

Turning to `CC(=O)Oc1ccc(C(c2ccc(OC(C)=O)cc2)c2ccccn2)cc1` [bisacodyl] (10 µM), the morphology score came out at 0.261.

In the case of `O=C(O)c1ccccc1O` [salicylic-acid] (10 µM), the morphology score amounted to 0.0239.

Regarding `COc1ccc(Cc2cnc(N)nc2N)cc1OC` [diaveridine] (10 µM), the morphology score was 0.191.

`O=c1[nH]c(=O)n([C@H]2C[C@H](O)[C@@H](CO)O2)cc1I` [idoxuridine] (10 µM): the morphology score worked out at 0.0252.

For `C[C@@H](CN1CCC(Cc2ccccc2)CC1)[C@@H](O)c1ccc(O)cc1` (10 µM), the morphology score came to 0.157.

For `CC#CCOC(=O)c1c(C)nc2sc3c(c2c1N)CCC(O)C3` (configuration not stated) (10 µM), the morphology score was 0.151.

In turn, `COc1cc(NS(=O)(=O)c2ccc(N)cc2)ncn1` [sulfamonomethoxine] (10 µM) gave a morphology score of 0.102.

`CC(C)Oc1cccc(-n2c(CCc3c[nH]c4ccc(Br)cc34)nc3ccccc3c2=O)c1` (10 µM) registered a morphology score of 0.149.

`Cc1[nH]nc(C(F)(F)F)c1Cc1sc2c(c1C(=O)N1C[C@](C)(O)CO1)c(=O)n(C)c(=O)n2C(C)C` (10 µM) registered a morphology score of 0.0405.

For `CC(C)[C@H](C(=O)Nc1ccc(C(=O)NO)cc1)c1ccccc1` (10 µM), the morphology score turned out to be 0.0602.

`CCC1NC(=O)c2cc(S(N)(=O)=O)c(Cl)cc2N1` (configuration not stated) [quinethazone] (10 µM): the morphology score amounted to 0.339.

Turning to `N#Cc1c(-c2ccccc2)cc(-c2cc(Br)ccc2O)[nH]c1=O` (10 µM), the morphology score was 0.048.

Compound `CCCCCCCCN=c1ccn(CCCCCCCCCCn2ccc(=NCCCCCCCC)cc2)cc1` [octenidine] (0.833333 µM) yielded a morphology score of -0.0145.

`CCN(CCCOc1ccc2c(Nc3cc(CC(=O)Nc4cccc(F)c4)[nH]n3)ncnc2c1)CCOP(=O)(O)O` [barasertib] (0.833333 µM): the morphology score came out at 0.0323.

The compound `CCNC(C)CN1CCc2c(c(=O)oc3ccccc23)C1` (configuration not stated) (10 µM) registered a morphology score of 0.209.

As to `CC(C)(C)C1CCc2c(sc(NC(=O)c3ccco3)c2C(=O)O)C1` (configuration not stated) (0.833333 µM), the morphology score is 0.0992.

With `CN1C(CCl)Nc2cc(Cl)c(S(N)(=O)=O)cc2S1(=O)=O` (configuration not stated) [methyclothiazide] (10 µM), the morphology score was 0.0153.

A further assay shares this test system. Kind of assay: SARS-CoV-2 infection rate relative to infected DMSO; higher = more infection, active = 60 or less. As to conditions: 24 h.
With `Cc1c(-c2cnccn2)ssc1=S` [oltipraz] (10 µM), the SARS-CoV-2 infection rate is 109% (inactive).

For `COc1ccc(CC2NCCc3c2[nH]c2ccc(C)cc32)c(Cl)c1OC` (configuration not stated) (0.833333 µM), the SARS-CoV-2 infection rate is 104% (inactive).

With `OC[C@H]1O[C@@H](n2cnc3c(N[C@H]4CCC[C@@H]4O)ncnc32)[C@H](O)[C@@H]1O` (10 µM), the SARS-CoV-2 infection rate is 100% (inactive).

As for `C[C@H](c1ccc2ccc(OC3CCC(C(F)(F)F)CC3)c(C(F)(F)F)c2c1)N1C2CCC1CC(C(=O)O)C2` (some centres not stated) [autotaxin-modulator-1] (10 µM), the SARS-CoV-2 infection rate was 91% (inactive).

Take `N#Cc1ccc(N2N=C3c4ccc(C(=O)O)cc4CC[C@@H]3[C@@H]2C2CCCC2)cc1Cl` (10 µM): the SARS-CoV-2 infection rate is 108% (inactive).

For the compound `C=C[C@H]1CN2CC[C@H]1CC2C(OC(=O)OCC)c1ccnc2ccc(OC)cc12` (stereo in doubt) [quinine-ethyl-carbonate] (10 µM), the SARS-CoV-2 infection rate is 99% (inactive).

For `O=S(=O)(c1cccc2c(O)nccc12)N1CCCNCC1` [hydroxyfasudil] (10 µM), the SARS-CoV-2 infection rate is 108% (inactive).

On to `COC(=O)[C@@H](N)CCCNC(=N)N[N+](=O)[O-]` (10 µM), for which the SARS-CoV-2 infection rate is 98.5% (inactive).

With `c1ccc(Oc2cccnc2)cc1` (10 µM), the SARS-CoV-2 infection rate was 103% (inactive).

Take `CCCCCCCCCCCCCC(=O)OC(C)C` [isopropyl-myristate] (10 µM): the SARS-CoV-2 infection rate was 95.5% (inactive).

With `C[C@]12CCC(=O)C[C@@H]1CC[C@@H]1[C@@H]2CC[C@]2(C)C=CC[C@@H]12` [androstenone] (10 µM), the SARS-CoV-2 infection rate was 112% (inactive).

As to `COc1ccc(NS(=O)(=O)c2ccc(N)cc2)nn1` [sulfamethoxypyridazine] (10 µM), the SARS-CoV-2 infection rate was 110% (inactive).

Take `Cc1nc(Nc2ncc(C(=O)Nc3c(C)cccc3Cl)s2)cc(N2CCN(CCO)CC2)n1` [dasatinib] (0.833333 µM): the SARS-CoV-2 infection rate is 95.5% (inactive).

On to `O=C1[C@@H]2[C@H]3CC[C@H](C3)[C@@H]2C(=O)N1CCCCN1CCN(c2ncccn2)CC1` [tandospirone] (10 µM), for which the SARS-CoV-2 infection rate is 99% (inactive).

Take `CCN(CC)CCN(Cc1ccc(-c2ccc(C(F)(F)F)cc2)cc1)C(=O)Cn1c(SCc2ccc(F)cc2)nc(=O)c2c1CCC2` [darapladib] (0.833333 µM): the SARS-CoV-2 infection rate is 106% (inactive).

Regarding `NC[C@@](O)(c1ccc(Cl)cc1)c1ccc(-c2cn[nH]c2)cc1` (10 µM), the SARS-CoV-2 infection rate was 108% (inactive).

As to `NS(=O)(=O)c1cc2c(cc1Cl)NCNS2(=O)=O` [hydrochlorothiazide] (10 µM), the SARS-CoV-2 infection rate is 110% (inactive).

For the compound `Cc1cc(C)c2nc(-c3ccccn3)cc(C(=O)Nc3ccc(S(=O)(=O)Nc4onc(C)c4C)cc3)c2c1` (10 µM), the SARS-CoV-2 infection rate is 97% (inactive).

`Nc1ncc2c(n1)CC(c1ccco1)CC2=O` (configuration not stated) (10 µM): the SARS-CoV-2 infection rate is 99% (inactive).

Regarding `c1ccc(C(O[C@@H]2CCCN(CCc3ccc4c(c3)OCO4)C2)c2ccccc2)cc1` [zamifenacin] (10 µM), the SARS-CoV-2 infection rate was 96% (inactive).

With `O=C1C[C@@H]2OCC=C3CN4CC[C@]56c7ccccc7N1[C@H]5[C@H]2[C@H]3C[C@H]46` [strychnine] (10 µM), the SARS-CoV-2 infection rate is 90% (inactive).

As to `O=C(Cn1ccnc1[N+](=O)[O-])NCc1ccccc1` [benznidazole] (10 µM), the SARS-CoV-2 infection rate is 112% (inactive).

Take `NP(N)(=O)NC(=O)c1ccc(F)cc1` [flurofamide] (10 µM): the SARS-CoV-2 infection rate was 94.5% (inactive).

With `CC(=O)Oc1ccc(C(c2ccc(OC(C)=O)cc2)c2ccccn2)cc1` [bisacodyl] (10 µM), the SARS-CoV-2 infection rate was 85.5% (inactive).

For the compound `O=C(O)c1ccccc1O` [salicylic-acid] (10 µM), the SARS-CoV-2 infection rate is 107% (inactive).

Turning to `COc1ccc(Cc2cnc(N)nc2N)cc1OC` [diaveridine] (10 µM), the SARS-CoV-2 infection rate was 101% (inactive).

For the compound `O=c1[nH]c(=O)n([C@H]2C[C@H](O)[C@@H](CO)O2)cc1I` [idoxuridine] (10 µM), the SARS-CoV-2 infection rate is 108% (inactive).

`C[C@@H](CN1CCC(Cc2ccccc2)CC1)[C@@H](O)c1ccc(O)cc1` (10 µM): the SARS-CoV-2 infection rate is 98.5% (inactive).

For `CC#CCOC(=O)c1c(C)nc2sc3c(c2c1N)CCC(O)C3` (configuration not stated) (10 µM), the SARS-CoV-2 infection rate was 93% (inactive).

Take `COc1cc(NS(=O)(=O)c2ccc(N)cc2)ncn1` [sulfamonomethoxine] (10 µM): the SARS-CoV-2 infection rate was 89.5% (inactive).

As to `CC(C)Oc1cccc(-n2c(CCc3c[nH]c4ccc(Br)cc34)nc3ccccc3c2=O)c1` (10 µM), the SARS-CoV-2 infection rate is 93% (inactive).

Take `Cc1[nH]nc(C(F)(F)F)c1Cc1sc2c(c1C(=O)N1C[C@](C)(O)CO1)c(=O)n(C)c(=O)n2C(C)C` (10 µM): the SARS-CoV-2 infection rate is 101% (inactive).

With `CC(C)[C@H](C(=O)Nc1ccc(C(=O)NO)cc1)c1ccccc1` (10 µM), the SARS-CoV-2 infection rate is 104% (inactive).

Consider `CCC1NC(=O)c2cc(S(N)(=O)=O)c(Cl)cc2N1` (configuration not stated) [quinethazone] (10 µM), for which the SARS-CoV-2 infection rate was 88% (inactive).

Consider `N#Cc1c(-c2ccccc2)cc(-c2cc(Br)ccc2O)[nH]c1=O` (10 µM), for which the SARS-CoV-2 infection rate was 110% (inactive).

Regarding `CCCCCCCCN=c1ccn(CCCCCCCCCCn2ccc(=NCCCCCCCC)cc2)cc1` [octenidine] (0.833333 µM), the SARS-CoV-2 infection rate was 108% (inactive).

`CCN(CCCOc1ccc2c(Nc3cc(CC(=O)Nc4cccc(F)c4)[nH]n3)ncnc2c1)CCOP(=O)(O)O` [barasertib] (0.833333 µM): the SARS-CoV-2 infection rate was 112% (inactive).

With `CCNC(C)CN1CCc2c(c(=O)oc3ccccc23)C1` (configuration not stated) (10 µM), the SARS-CoV-2 infection rate is 98% (inactive).

For `CC(C)(C)C1CCc2c(sc(NC(=O)c3ccco3)c2C(=O)O)C1` (configuration not stated) (0.833333 µM), the SARS-CoV-2 infection rate is 106% (inactive).

As to `CN1C(CCl)Nc2cc(Cl)c(S(N)(=O)=O)cc2S1(=O)=O` (configuration not stated) [methyclothiazide] (10 µM), the SARS-CoV-2 infection rate was 104% (inactive).
